Test systems include RPMI-8226 leukemia; OVCAR-8 ovarian; OVCAR-5 ovarian; OVCAR-4 ovarian; IGROV1 ovarian; OVCAR-3 ovarian; HS 578T breast; T-47D breast; NCI/ADR-RES ovarian; SK-OV-3 ovarian.
Common to all, as to assay: NCI-60 one-dose screen, 48 h (100 = growth as untreated, 0 = no growth, -100 = all killed)
What all share (conditions): 10 µM

About 83,000 compounds went through this panel and 20% of them were active in at least one assay; those are over-represented in the sample as a whole.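 Negative percent growth values reflect cell death: -40 means 40% of the cells present at the start died, and -100 means all died.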 A number with no mark means an inactive call. The source made the active and inactive calls. The calls were made as follows: active = growth percent below 10; inactive = the rest.

Turning to `CCCCCCNC(=O)Oc1ccc(/C(=C(/CC)Cc2ccccc2)c2ccc(OCCN3CCCCC3)cc2)cc1`, the growth in the assay on RPMI-8226 leukemia was 68.2%; in the assay with OVCAR-8 ovarian, 81.6%; in the assay on OVCAR-5 ovarian it was 94%; in the assay with OVCAR-4 ovarian it was 69.9%; in the assay with IGROV1 ovarian, 91.1%; in the assay on OVCAR-3 ovarian, 87.8%. Besides, the growth in the assay on HS 578T breast is 83.5%; in the assay on T-47D breast it was 51.3%.
`Cc1ccc(-c2n[nH]c(=O)c3noc(-c4ccc(C)cc4)c23)cc1`: the growth in the assay on RPMI-8226 leukemia was 11.8%; with OVCAR-8 ovarian, 43.3%; in the assay with OVCAR-5 ovarian, 66.2%; in the assay with OVCAR-4 ovarian, 59.4%; in the assay with IGROV1 ovarian, 53.5%; with OVCAR-3 ovarian it was -13.3% (active). Further, the growth in the assay with HS 578T breast was 21.9%; in the assay on NCI/ADR-RES ovarian it was 32.5%; in the assay with T-47D breast, 28.6%.
Consider `COC(=O)C(C(C[N+](=O)[O-])c1ccccc1)=P(c1ccccc1)(c1ccccc1)c1ccccc1` (stereo not given), for which the growth in the assay on RPMI-8226 leukemia was -28.2% (active); with OVCAR-8 ovarian it was 93.4%; with OVCAR-5 ovarian, 96.5%; in the assay with OVCAR-4 ovarian, 98.3%; with IGROV1 ovarian, 66%; in the assay with OVCAR-3 ovarian, 89.5%. Also, the growth was 103% in the assay on NCI/ADR-RES ovarian and 83.9% with T-47D breast.
With `CN1CCC(CNc2cc(C3(C(=O)Nc4cc(C(=O)Nc5ccc(Cl)c(C(F)(F)F)c5)ccc4F)CC3)ncn2)CC1`, the growth is -32% (active) with RPMI-8226 leukemia; 44.3% in the assay with OVCAR-8 ovarian; 71.6% with OVCAR-5 ovarian; 81.1% in the assay on OVCAR-4 ovarian; 54.8% in the assay with IGROV1 ovarian; 29.4% in the assay on OVCAR-3 ovarian. The growth is 13.6% with HS 578T breast, 86.7% in the assay with NCI/ADR-RES ovarian and 63.7% with T-47D breast.
Consider `CNc1ncc(-c2ccc(C(F)(F)F)cc2)c(NC2CCCCCC2)n1`, for which the growth in the assay with RPMI-8226 leukemia was 32.1%; in the assay with OVCAR-8 ovarian, 84.2%; in the assay with OVCAR-5 ovarian it was 88.8%; in the assay on OVCAR-4 ovarian it was 70.1%; in the assay on IGROV1 ovarian, 63.9%; in the assay with OVCAR-3 ovarian, 78.2%. Further, the growth in the assay on HS 578T breast is 99.6%; in the assay with NCI/ADR-RES ovarian it was 65.2%; in the assay with T-47D breast, 45.8%.
Turning to `Nc1c(C(=O)Nc2ccccc2)sc2nc3c(cc12)CCCC3`, the growth in the assay on RPMI-8226 leukemia was 15.4%; in the assay on OVCAR-8 ovarian, 33.6%; in the assay with OVCAR-5 ovarian, 62%; in the assay with OVCAR-4 ovarian it was 49.9%; in the assay on IGROV1 ovarian, 30.5%; with OVCAR-3 ovarian it was -13.7% (active). Besides, the figures for the growth in the assay on NCI/ADR-RES ovarian and in the assay with T-47D breast were 20.4% and 47.3%, respectively.
Take `CN1CCC2(CC1)NC(=O)c1c(c3ccc(Cl)c(Cl)c3n1C)C2C#N` (stereo not given): the growth in the assay on RPMI-8226 leukemia is 80.4%; with OVCAR-8 ovarian, 80.8%; with OVCAR-5 ovarian, 67.7%; with SK-OV-3 ovarian, 86.1%; in the assay with IGROV1 ovarian, 73.4%; with OVCAR-3 ovarian, 76%. Further, the growth was 71.1% with HS 578T breast, 82.4% in the assay with NCI/ADR-RES ovarian and 81.3% in the assay with T-47D breast.
Turning to `CCN(CC)Cc1cc(Nc2ccnc3cc(Cl)ccc23)ccc1OC`, the growth in the assay with RPMI-8226 leukemia is 72.2%; with OVCAR-8 ovarian, 91.7%; with OVCAR-5 ovarian it was 109%; with OVCAR-4 ovarian, 68.2%; with IGROV1 ovarian, 94.5%; in the assay on OVCAR-3 ovarian it was 93.6%. The growth is 89.5% in the assay with NCI/ADR-RES ovarian and 102% in the assay with T-47D breast.
Regarding `O=C1/C(=C\c2ccccc2)CN(C(=O)c2ccccc2F)C/C1=C\c1ccccc1`, the growth with RPMI-8226 leukemia was -40.3% (active); in the assay with OVCAR-8 ovarian, 10.6%; in the assay with OVCAR-5 ovarian, 64.9%; in the assay on OVCAR-4 ovarian, 28.8%; with OVCAR-3 ovarian it was -20.1% (active); in the assay with HS 578T breast, -10.1% (active). Besides, the growth was 23.8% in the assay with NCI/ADR-RES ovarian and 42.7% with T-47D breast.
For the compound `COc1cc(OC)cc(-c2cncn2-c2ccc(-c3nc4cc(OC)cc(OC)c4s3)cc2)c1`, the growth is 44.6% in the assay with RPMI-8226 leukemia; 80.7% with OVCAR-8 ovarian; 99.9% in the assay on OVCAR-5 ovarian; 70.5% in the assay with SK-OV-3 ovarian; 56.1% in the assay with IGROV1 ovarian; 20.3% in the assay on OVCAR-3 ovarian. Moreover, the growth in the assay with HS 578T breast was 50.3%; in the assay with NCI/ADR-RES ovarian, 21.2%; in the assay on T-47D breast, 62.8%.
Regarding `COc1ccc(C(=O)/C=C/c2cc(-c3cc(OC)c(OC)c(OC)c3)n[nH]2)cc1`, the growth was -38.8% (active) in the assay with RPMI-8226 leukemia; 16.1% in the assay with OVCAR-8 ovarian; 47.8% in the assay on OVCAR-5 ovarian; 45.6% in the assay on OVCAR-4 ovarian; 43.2% in the assay with IGROV1 ovarian; 11.1% in the assay on OVCAR-3 ovarian. Besides, the results for the growth in the assay on HS 578T breast, in the assay on NCI/ADR-RES ovarian and in the assay with T-47D breast were 71.3%, 25.9% and 13.6%, respectively.
Take `COc1ccc(C2CC(c3ccc(N(C)C)cc3)=NN2c2ccc(S(N)(=O)=O)cc2)cc1` (stereo not given): the growth in the assay on RPMI-8226 leukemia was 34.1%; with OVCAR-8 ovarian, 42.3%; with OVCAR-5 ovarian, 84.3%; with OVCAR-4 ovarian, 48.6%; in the assay on IGROV1 ovarian, 56.6%; in the assay on OVCAR-3 ovarian it was 54.7%. In addition, the growth is 96.7% in the assay with HS 578T breast and 36.9% in the assay on T-47D breast.
Take `COc1ccc(OC)c(/C=C/c2nc(SCc3ccccc3)n(-c3ccc(Cl)cc3)n2)c1`: the growth with RPMI-8226 leukemia was 42.5%; in the assay on OVCAR-8 ovarian, 83.6%; in the assay with OVCAR-5 ovarian, 102%; with SK-OV-3 ovarian, 86.2%; in the assay on IGROV1 ovarian it was 43.9%; in the assay with OVCAR-3 ovarian, 17.3%. Moreover, the growth in the assay with HS 578T breast was -2.4% (active); with NCI/ADR-RES ovarian, 19.1%; in the assay with T-47D breast, 78%.
In the case of `O=[N+]([O-])c1cccc(N=Cc2ccc3c(c2)OCO3)c1`, the growth in the assay on RPMI-8226 leukemia is 104%; with OVCAR-8 ovarian it was 97.3%; in the assay with OVCAR-5 ovarian, 116%; in the assay with OVCAR-4 ovarian, 104%; in the assay on IGROV1 ovarian, 109%; in the assay on OVCAR-3 ovarian it was 112%. In addition, the growth in the assay on HS 578T breast is 116%; in the assay with NCI/ADR-RES ovarian, 105%; with T-47D breast, 103%.

For the origin of these results see PubChem BioAssay (NCI).
